High-throughput results deposited in PubChem BioAssay by National Center for Advancing Translational Sciences (NCATS).
Compounds with a hit are over-represented: about 7.8% of the library has one in this group of screens.
HCMV inh: blocks human cytomegalovirus replication | HFF cells, HCMV-luciferase reporter, 72 h; stronger effect = lower value | actives 4.5% (n = 410,000) | activity change, negative = inhibition, % at 57.5 µM | AID 1259415; in the data active = activity change below about -60%; inconclusive = no clear call, values can overlap the other calls; inactive = above about -39%
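Luciferase read-out from HCMV-luciferase-infected HFFs (MOI 1 PFU/cell) 72 h post infection at 37C; compounds added after 16 h cell attachment; activity normalized between buffer-only basal and Salinomycin (10uM) inhibitor controls.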
VACV Venus inh: vaccinia inhibition (Venus reporter); Vaccinia virus Venus reporter expression, fluorescence; actives 0.46% (n = 330,000); Potency, µM (series often up to 36.5 µM), for the others: at the highest dose activity change, negative = inhibition, hits mostly inhibitors; AID 720580; calls by dose curve; tested in A549 cells; also: potency is read from the fitted curve at half-maximal effect; nearly all actives have a fitted effect of over 30% in size
HCV inhibitor: inhibitors of hepatitis C virus infection | Huh7.5.1 HCVcc-Cre infection, luciferase reporter, 44 h | Potency, µM (titrated, usually from 41.8 µM), without a hit: at the highest dose activity change, negative = inhibition, hits mostly inhibitors | actives 3.4% (n = 340,000) | AID 651820; active = well fitted inhibition curve with a large enough effect; inconclusive = small, poorly fitted or top-dose-only effect, or another doubt; inactive = no such curve, though single readings can be large or run the other way; also: potency is read from the fitted curve at half-maximal effect
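Cells seeded at 1,000/well and cultured 4 h, then compounds added followed by HCVcc-Cre virus (~0.5 moi). After 44 h further culture, luciferase substrate was added, plates held 15 min at room temperature, and luminescence read for 15 sec.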
VACV mCherry inh: inhibitors of vaccinia virus infection (mCherry reporter signal); Vaccinia virus mCherry reporter infection, fluorescence; actives 0.63% (n = 310,000); Potency, µM (highest dose often 36.5 µM), for inactives: at the top dose activity change, negative = inhibition, actives largely listed as inhibitors; calls by dose curve; tested in A549 cells; also: potency is read from the fitted curve at half-maximal effect; nearly all actives have a fitted effect of over 35% in size
LASV entry inh: Lassa virus entry inhibition; Lassa virus pseudotype entry inhibition, cell reporter; Potency, µM (highest dose often 37.9 µM), inactives show top-dose activity change, negative = inhibition, hits mostly inhibitors; actives 1.2% (n = 300,000); calls by dose curve; tested in HEK293 cells; also: potency is read from the fitted curve at half-maximal effect; nearly all actives have a fitted effect of over 50% in size
MARV entry inh: Marburg virus entry inhibition; Marburg virus pseudotyped entry inhibition, cell reporter; Potency, µM (top dose mostly 37.8 µM), for the others: at the highest dose activity change, negative = inhibition, actives largely listed as inhibitors; actives 1.8% (n = 300,000); AID 540276; calls by dose curve; tested in HEK293 cells; also: potency is read from the fitted curve at half-maximal effect
Starred values were filed as active, the others as inactive; i = inactive; ? = inconclusive; · = no result shown; ! = a repeat was not active; [ ] = another dose, or the depositor's remark. % is scaled to controls: 0 for no effect and ±100 for the full control effect.

SMILES	HCMV inh	VACV Venus inh	HCV inhibitor	VACV mCherry inh	LASV entry inh	MARV entry inh
CN(Cc1ccccc1)C(=O)COC(=O)c1ccccc1SCC(=O)N1CCCC1	-60.8*	-5.9%	5.3%	-17.7%	6.8%	-2.5%
Cc1ccc(S(=O)(=O)N2CCC([C@@H](C#N)c3ccccc3)CC2)cc1	-17.4	·	·	·	·	·
CCc1cc(C(=O)N/N=C/c2ccc(O)cc2O)c2ccccc2n1	29.4	-22.9%	?	1.12µM*	?	?
CCOc1ccc(OCC)c(NC(=O)CSc2nc3c(c(=O)n(C)c(=O)n3C)n2C)c1	·	·	·	·	·	-1.3%
CC(Sc1ncn[nH]1)C(=O)NCc1ccccc1 (stereo not drawn)	-98.6*	-10.7%	13.2%	-15.8%	-1.5%[46.1 µM]	13.8%[46.1 µM]
Cn1c(NN=O)nc2ccccc21	-100.0*	?	?	?	?	?
COc1cccc(C(C)(O)c2nc(-c3ccc(S(C)(=O)=O)cc3)cs2)c1 (stereo not drawn)	-85.7*	-9.8%	·	9.4%	·	·
CCCC[C@]12Cc3cc(C#N)ccc3[C@H](O1)c1c(c3ccccc3oc1=O)O2	·	·	·	·	·	-8.1%[14.2 µM]
COc1ccc(C(=O)OCCc2sc[n+](CC(=O)c3ccccc3)c2C)cc1	?	-10.5%	?	-6.1%	2.1%	-0.6%[46.1 µM]
CCCOc1ccc(C(=O)Nc2ccc(Cl)cn2)cc1	-5.9	-23.7%	-24.6%	·	17.8µM*	6.31µM*
O=C(O)COc1ccc(/C=N/NC(=O)Cc2ccc(Cl)cc2)cc1	-100.8*	-10.1%	3.2%	i	-6.5%[46.1 µM]	?
CCCCN(CCCC)c1nc(-c2ccncc2)nc2ccccc12	-70.0*	·	-0.3%	·	·	·
CCc1ccc(/C=C/C(=O)C2C(=O)c3ccccc3C2=O)cc1	15.4	0.9%	?	3.8%	2.31µM*	?
O=C(CSC1=NCCS1)c1ccc(Cl)cc1	41.9	-16.7%	?	i	-17.7%	-0.1%
COc1cccc(Nc2nc(-c3sc(N)nc3C)cs2)c1	-0.6	5.1%	?	i	29.7%	?
c1ccc2nc(N3CCCC3)c(N3CCCC3)nc2c1	-7.1	-8.4%	-19.2%	-3.3%	4.7%	-2.1%[46.1 µM]
Nc1c(C(=O)NCc2ccco2)c2nc3ccccc3nc2n1CCc1ccccc1	-69.3*	·	?	·	?	-36.5%
CCc1cccc(NC(=O)COc2cc(=O)n(CC)c3ccccc23)c1	11.7	-5.2%	·	-15.9%	?	24.2%[46.1 µM]
NNC(=O)c1cc2cc3ccccc3nc2s1	-65.8*	·	25.3%	·	-20.0%	2.8%
CN(C)c1ccc(/C=N/NC(N)=S)cc1[N+](=O)[O-]	11.5	3.98µM*	8.8%	3.55µM*	-5.4%	-7.9%[46.1 µM]
CCOc1ccccc1NC(=O)c1cnc(N2CCOCC2)c2ccccc12	5.7	-5.2%	·	-11.3%	-23.0%[46.1 µM]	·
COc1ccc(C(=O)C2CCN(C(=O)c3ccc(OC)cc3)CC2)cc1	?	?	7.94µM*	-22.8%	?	?
Nc1ccc(-c2cnc(-c3ccc(N)cc3)nc2)cc1	43.4	·	-25.7%	·	?	?
O=C(c1ccc(Cl)cc1)N1CCCCC1CCN1CCOCC1 (stereo not drawn)	44.1	-10.4%	·	-15.0%	?	14.9%[46.1 µM]
CN(C)c1ccc(NC2=C(Cl)C(=O)c3ccccc3C2=O)cc1	-97.3*	11.2µM*	10µM*	?	?	?
SMILES	HCMV inh	VACV Venus inh	HCV inhibitor	VACV mCherry inh	LASV entry inh	MARV entry inh
CCOC(=O)c1c2n(c3c(NCc4ccccc4)ncnc13)CCCC2	3.9	-9.1%	5.01µM*	·	-28.3%	?
COc1cccc(-c2csc(N3CCN(C(=O)Nc4ccccc4Cl)CC3)n2)c1	-18.9	-4.6%	-22.2%	i	·	·
COc1ccc2nc(NC(=O)CSc3cn[nH]n3)sc2c1	65.8	-6.5%	12.6µM*	-21.2%	·	?
O=S(=O)(c1ccccc1)c1nnn2c1nc(NCc1ccccc1)c1sccc12	6.0	?	·	-28.8%	15.8%[46.1 µM]	·
CC(CCCC(C)(C)O)NC(=O)c1cc(COc2ccc3ncccc3c2)on1 (stereo not drawn)	-87.5*	-20.2%	5.62µM*	-25.3%	?	-9.2%[46.1 µM]
C=CCn1c(SCC(=O)Nc2ccc(Br)cc2)nc(O)cc1=O	-100.1*	-10.3%	·	-13.5%	·	·
CCOc1ccccc1C(=O)N(Cc1cccs1)c1ccc(Cl)cc1	-2.6	-7.4%	·	-6.8%	-2.6%[46.1 µM]	-27.6%[46.1 µM]
CC(C)C[C@H](NC(=O)OC(C)(C)C)C(=O)N1CCC(C(=O)N[C@@H](Cc2c[nH]c3ccccc23)C(=O)O)CC1	-33.6	-0.6%	-8.1%	-6.2%	-0.5%	4.2%
COc1ccc(/C=C2/CSC/C(=C/c3ccc(OC)c(OC)c3)C2=O)cc1OC	-101.2*	?	?	2.51µM*	3.16µM*	3.55µM*
COc1ccc(NC(=O)COc2ccccc2Cl)cc1S(=O)(=O)N1CCCCC1	?	?	10µM*	-30.9%	?	?
CCn1c(SCc2ccc(F)cc2)nc2c(c1=O)SCC2	-23.1	-17.4%	10.6%	-1.8%	-11.5%	?
COc1cccc(-c2cc(NC=O)c3ncc(-c4ccc(C(C)=O)cc4)n3c2)c1	-64.4*	?	·	-24.3%	·	·
O=C(NCCC1=CCCCC1)c1ccc2c(c1)N(Cc1cccc(Cl)c1)C(=O)c1ccccc1S2=O (stereo not drawn)	-62.8*	-10.5%	·	-13.8%	-26.9%[46.1 µM]	·
O=C(Nc1cccc(S(=O)(=O)Nc2ccc(Cl)cc2)c1)c1cc2c(s1)CCCC2	-74.8*	?	11.2µM*	?	?	?
CC(C)Cn1c(=O)c2c(nc3n2CCCN3CCc2ccccc2)n(C)c1=O	11.4	?	10µM*	·	-20.7%	?
O=C(O)c1cccc2c1C(=O)c1ccc(-c3ccc(F)cc3F)cc1S2(=O)=O	-61.5*	0.8%	1.8%	-5.4%	·	·
COc1ccc(NC(=S)N2CCN(C/C=C/c3ccccc3)CC2)c(OC)c1	?	-8.2%	-10.5%	-16.6%	1.3%	-2.0%[46.1 µM]
CCN(CC(O)COCc1ccc(Cl)cc1)C1CCCCC1 (stereo not drawn)	-13.3	-9.5%	?	-4.4%	-46.7%	?
COc1ccc(OC)c(-c2csc(NC(=O)Cc3ccc(OC)c(OC)c3)n2)c1	-18.5	0.0%	?	7.3%	?	3.7%[46.1 µM]
CC(C)CNC(=O)c1cc2nc3c(c(C(F)(F)F)n2n1)CCc1ccccc1-3	-66.9*	0.2%	3.9%	·	1.5%	9.4%
CCC(CC)C(=O)OCC(=O)Nc1ccc(S(=O)(=O)N2CCOCC2)cc1OC	-4.3	·	2.6%	·	1.2%	2.5%
CCc1cccc(NC(=O)c2coc(=O)c3ccccc23)c1	0.8	-10.5%	·	-7.9%	-25.9%[46.1 µM]	?
CC(NC(=O)c1cc(-c2ccc(Cl)cc2)on1)c1ccccc1 (stereo not drawn)	7.4	-6.5%	·	-14.5%	18.8%[46.1 µM]	7.9%[46.1 µM]
COC(=O)C1=NNC(C(=O)c2ccco2)C1c1ccc(OC)cc1 (stereo not drawn)	-63.7*	·	4.3%	·	·	·
